Structures can show the parent of a compound that is named as a salt.
Legend:
Settings in all cases: compound concentration in added solution (µM; 5 µl added to 20 µl cells): 10; 18 h
A431 [1] = assay: LBPA endosome anti-LBPA integrated intensity (sum per cell), Z-score; higher = more LBPA staining
Method in brief: (§1)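 Each value is a Z-score normalised in AcuityXpress from per-cell integrated LBPA or filipin intensity, taken over the whole cell or within LBPA endosomes. Duplicate 384-well imaging plates held 5 µl of 10 µM compound solution, onto which 3,500 HeLa MZ or A431 cells in 20 µl were seeded per well. After 18 h the cells were fixed in 4% PFA, stained with 6C4 anti-LBPA antibody, filipin, propidium iodide and CellTracker green, imaged four times per well at 20× and segmented in MetaXpress.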

HeLa MZ [2] = assay: as above
Method in brief: as §1

A431 [3] = assay: whole-cell filipin (free cholesterol) integrated intensity, Z-score; higher = more cholesterol staining
Method in brief: as §1

HeLa MZ [4] = assay: as above
Method in brief: as §1

A431 [5] = assay: filipin (cholesterol) integrated intensity within LBPA endosomes, Z-score; higher = more cholesterol in LBPA endosomes
Method in brief: as §1

HeLa MZ [6] = assay: as above
Method in brief: as §1

| Compound | LBPA endosome anti-LBPA integrated intensity (z-score) (A431 [1]) | LBPA endosome anti-LBPA integrated intensity (z-score) (HeLa MZ [2]) | whole-cell filipin (z-score) (A431 [3]) | whole-cell filipin (z-score) (HeLa MZ [4]) | filipin (z-score) (A431 [5]) | filipin (z-score) (HeLa MZ [6]) |
| --- | --- | --- | --- | --- | --- | --- |
| CC(C)(C)NCC(O)COc1cccc2c1CCC(=O)N2 (stereo not given) [Carteolol hydrochloride] | -0.364 | 0.373 | -0.558 | -0.304 | -0.479 | -0.264 |
| CNC[C@H](O)[C@@H](O)[C@H](O)[C@H](O)CO [Meglumine] | -0.671 | -1.5 | -0.386 | -0.451 | -0.555 | -0.582 |
| CC(C)(C)NCC(O)c1ccc(O)c(CO)c1 (stereo not given) [Salbutamol] | -0.288 | -0.311 | 0.022 | -0.307 | -0.535 | -0.499 |
| COc1cc([S+](C)[O-])ccc1-c1nc2cccnc2[nH]1 (stereo not given) [Sulmazole] | -0.64 | -1.23 | -0.818 | -0.362 | -0.483 | -0.399 |
| CCCCOc1ccc(C(=O)CCN2CCCCC2)cc1 [Dyclonine hydrochloride] | 0.717 | 0.215 | 0.502 | -0.794 | 0.482 | -0.156 |
| NCCNCCNCCNCCN [Tetraethylenepentamine pentahydrochloride] | -0.276 | -0.00928 | 0.0109 | 0.146 | -0.392 | -0.197 |
| CCCCC(=O)O[C@H]1CC[C@H]2[C@@H]3CCc4cc(O)ccc4[C@H]3CC[C@]12C [Estradiol Valerate] | -0.347 | -0.788 | 0.103 | 0.191 | -0.224 | -0.226 |
| c1cnc(N2CCN(Cc3ccc4c(c3)OCO4)CC2)nc1 [Piribedil hydrochloride] | 0.161 | 1.95 | 0.544 | 1.93 | -0.00283 | 1.55 |
| CC1(C)NC(=O)N(c2ccc([N+](=O)[O-])c(C(F)(F)F)c2)C1=O [Nilutamide] | -0.466 | -0.349 | -0.373 | -0.711 | -0.474 | -0.472 |
| N[C@@H](Cc1ccc(O)c(O)c1)C(=O)O [Levodopa] | -0.339 | -0.518 | -0.462 | -0.115 | -0.332 | -0.358 |
| O=C(Cn1ccnc1[N+](=O)[O-])NCCO [Etanidazole] | -0.499 | -0.402 | -0.226 | 0.609 | -0.413 | -0.325 |
| CO[C@@]1(NC(=O)CSCC#N)C(=O)N2C(C(=O)O)=C(CSc3nnnn3C)CS[C@@H]21 [Cefmetazole sodium salt] | -0.329 | 0.139 | -0.215 | -0.0972 | -0.434 | -0.479 |
| CC[N+](CC)(CC)CCOc1cccc(OCC[N+](CC)(CC)CC)c1OCC[N+](CC)(CC)CC [Gallamine triethiodide] | -0.558 | -0.807 | -0.891 | -0.384 | -0.526 | -0.576 |
| CNCCC(Oc1ccc(C(F)(F)F)cc1)c1ccccc1 (stereo not given) [Fluoxetine hydrochloride] | 2.5 | 0.902 | 0.302 | -0.115 | 2.19 | 1.62 |
| CCn1cc(C(=O)O)c(=O)c2cc(F)c(N3CCNC(C)C3)c(F)c21 (stereo not given) [Lomefloxacin hydrochloride] | -0.676 | -1.53 | -1.2 | -0.837 | -0.597 | -0.65 |
| CN(C)CCOC(c1ccccc1)c1ccccc1 [Diphenhydramine hydrochloride] | -0.431 | -0.0117 | -0.136 | -0.63 | -0.485 | -0.0904 |
| CN(C)[C@@H]1C(O)=C(C(=O)NCNCCCC[C@H](N)C(=O)O)C(=O)[C@@]2(O)C(O)=C3C(=O)c4c(O)cccc4[C@@](C)(O)[C@H]3C[C@@H]12 [Lymecycline] | -0.193 | 0.509 | 0.136 | 0.267 | -0.319 | -0.559 |
| N=C(N)NCc1cccc(I)c1 [Iobenguane sulfate] | -0.605 | -1.1 | -0.881 | -0.23 | -0.54 | -0.449 |
| CCN(CC)CCOc1ccc(C(=C(Cl)c2ccccc2)c2ccccc2)cc1 [Clomiphene citrate (Z,E)] | 1.86 | 0.54 | 0.0851 | 1.03 | 2.72 | 3.06 |
| COc1ccccc1N1CCN(CC(O)COc2cccc3ccccc23)CC1 (stereo not given) [Naftopidil dihydrochloride] | 0.776 | 1.7 | 0.857 | 0.537 | 0.575 | 0.742 |
| CCN(CC)CC#CCOC(=O)C(O)(c1ccccc1)C1CCCCC1 (stereo not given) [Oxybutynin chloride] | 0.579 | 1.7 | 0.833 | 0.613 | 0.892 | 1.15 |
| CCN(CC)C(=O)N1CCN(C)CC1 [Diethylcarbamazine citrate] | -0.522 | -0.824 | -0.731 | -0.758 | -0.529 | -0.553 |
| C[C@@H]1CN(c2c(F)c(N)c3c(=O)c(C(=O)O)cn(C4CC4)c3c2F)C[C@H](C)N1 [Sparfloxacin] | -0.202 | 0.876 | 0.309 | 0.295 | -0.322 | -0.143 |
| CN[C@@H]1[C@H](O)[C@H](NC)[C@H]2O[C@@]3(O)C(=O)C[C@@H](C)O[C@H]3O[C@@H]2[C@H]1O [Spectinomycin dihydrochloride] | -0.507 | -0.585 | -0.388 | -0.158 | -0.451 | -0.309 |
| COC(=O)C1=C(C)NC(C)=C(C(=O)OC(C)C)C1c1cccc2nonc12 (stereo not given) [Isradipine] | -0.123 | 0.656 | 0.258 | -0.179 | -0.13 | -0.161 |
